In publication PMC7862700, “An all-to-all approach to the identification of sequence-specific readers for epigenetic DNA modifications on cytosine”:

Experiments:
Assay in all cases: DAPPL (digital affinity profiling via proximity ligation, sequencing); 10 mM Tris-HCl pH 7.5, 50 mM NaCl, 1 mM DTT, 4% glycerol, room temperature, 30 min; GST-TFs on glutathione beads, 16-mer random dsDNA library, 0.1% formaldehyde crosslink after washing; high values mean tight binding
Settings in all cases: protein: recombinant; tags: N-terminal GST; dsDNA, one strand shown
GABPA = target: T1, GABPA (Homo sapiens, UniProt Q06546 1-454)
T1 sequence: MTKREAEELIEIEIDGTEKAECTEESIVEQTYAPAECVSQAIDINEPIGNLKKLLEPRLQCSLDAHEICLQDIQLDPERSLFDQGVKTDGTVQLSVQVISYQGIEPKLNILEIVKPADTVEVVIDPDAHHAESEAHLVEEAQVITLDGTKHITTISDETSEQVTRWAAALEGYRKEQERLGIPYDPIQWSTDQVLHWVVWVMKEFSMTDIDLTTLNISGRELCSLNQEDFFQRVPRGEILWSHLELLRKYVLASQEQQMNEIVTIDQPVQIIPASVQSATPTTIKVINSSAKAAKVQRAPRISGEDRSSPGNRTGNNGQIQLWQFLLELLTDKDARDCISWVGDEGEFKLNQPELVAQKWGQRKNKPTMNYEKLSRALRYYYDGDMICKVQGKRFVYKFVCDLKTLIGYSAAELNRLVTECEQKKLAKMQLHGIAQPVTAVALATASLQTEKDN
How it was run: (§1)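 Yeast served to express human transcription factors as GST fusions, which were then captured on glutathione beads and labelled with DNA barcodes. Pooled with a tag-only sample, they were incubated with 200 nmole of a 16-mer random double-stranded DNA library for 30 min at room temperature in Tris/NaCl/DTT/glycerol buffer, washed, crosslinked with 0.1% formaldehyde, ligated by proximity, amplified by PCR and sequenced. Dividing each hexamer's read frequency for a factor by its frequency for the tag-only sample gives the binding signal.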

ELF1 = ELF1 (Homo sapiens, UniProt P32519 1-619)
How it was run: as §1

SPIB = SPIB (Homo sapiens, UniProt Q01892 1-262)
How it was run: as §1

ELK3 = target: T2, ELK3 (Homo sapiens, UniProt P41970 1-407)
T2 sequence: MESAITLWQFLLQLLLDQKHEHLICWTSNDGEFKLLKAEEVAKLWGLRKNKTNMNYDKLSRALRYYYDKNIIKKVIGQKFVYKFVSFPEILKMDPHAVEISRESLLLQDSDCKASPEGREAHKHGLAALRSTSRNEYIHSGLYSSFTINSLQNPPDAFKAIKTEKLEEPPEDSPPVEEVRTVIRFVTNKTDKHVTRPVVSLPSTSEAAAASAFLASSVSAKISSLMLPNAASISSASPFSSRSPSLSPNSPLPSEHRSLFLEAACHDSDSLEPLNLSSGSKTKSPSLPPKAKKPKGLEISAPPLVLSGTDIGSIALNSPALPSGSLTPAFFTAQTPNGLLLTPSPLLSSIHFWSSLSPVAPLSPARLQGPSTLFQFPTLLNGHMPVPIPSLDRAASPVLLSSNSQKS
How it was run: as §1

SPIC = target: T3, SPIC (Homo sapiens, UniProt Q8N5J4 1-248)
T3 sequence: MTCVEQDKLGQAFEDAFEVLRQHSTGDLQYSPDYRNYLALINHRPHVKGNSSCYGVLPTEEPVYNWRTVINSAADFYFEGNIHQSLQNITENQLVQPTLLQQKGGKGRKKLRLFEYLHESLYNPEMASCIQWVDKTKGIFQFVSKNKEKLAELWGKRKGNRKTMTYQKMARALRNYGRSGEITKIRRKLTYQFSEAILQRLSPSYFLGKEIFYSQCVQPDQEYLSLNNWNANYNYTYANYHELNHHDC
How it was run: as §1

ETV2 = target: T4, ETV2 (Homo sapiens, UniProt O00321 1-342)
T4 sequence: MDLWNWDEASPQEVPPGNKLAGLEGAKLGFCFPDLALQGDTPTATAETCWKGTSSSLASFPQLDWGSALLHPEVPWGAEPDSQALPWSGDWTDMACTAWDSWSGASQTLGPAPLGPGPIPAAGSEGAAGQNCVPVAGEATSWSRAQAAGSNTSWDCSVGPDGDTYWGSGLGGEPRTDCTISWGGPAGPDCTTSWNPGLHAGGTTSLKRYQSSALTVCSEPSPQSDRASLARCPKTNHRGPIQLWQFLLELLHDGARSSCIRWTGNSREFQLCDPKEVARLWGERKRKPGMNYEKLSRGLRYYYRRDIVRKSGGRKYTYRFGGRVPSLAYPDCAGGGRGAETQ
How it was run: as §1

ETV3L = target: T5, ETV3L (Homo sapiens, UniProt Q6ZN32 1-361)
T5 sequence: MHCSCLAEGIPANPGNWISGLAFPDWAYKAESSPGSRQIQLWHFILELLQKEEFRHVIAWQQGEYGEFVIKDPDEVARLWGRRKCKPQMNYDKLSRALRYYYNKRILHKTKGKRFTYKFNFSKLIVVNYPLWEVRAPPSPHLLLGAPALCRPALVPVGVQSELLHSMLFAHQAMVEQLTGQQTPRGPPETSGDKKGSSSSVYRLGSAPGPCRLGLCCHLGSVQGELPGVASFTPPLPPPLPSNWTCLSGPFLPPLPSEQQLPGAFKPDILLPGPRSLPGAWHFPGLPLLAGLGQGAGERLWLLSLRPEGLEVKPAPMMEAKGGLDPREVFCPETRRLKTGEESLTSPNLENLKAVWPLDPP
How it was run: as §1

ETV3 = target: T6, ETV3 (Homo sapiens, UniProt P41162-2 1-143)
T6 sequence: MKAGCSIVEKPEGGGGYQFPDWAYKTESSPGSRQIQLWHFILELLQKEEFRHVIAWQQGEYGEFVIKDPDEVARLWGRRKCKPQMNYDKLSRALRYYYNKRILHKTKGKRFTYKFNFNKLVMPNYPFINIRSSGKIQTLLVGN
How it was run: as §1

ELK1 = target: T7, ELK1 (Homo sapiens, UniProt P19419 1-428)
T7 sequence: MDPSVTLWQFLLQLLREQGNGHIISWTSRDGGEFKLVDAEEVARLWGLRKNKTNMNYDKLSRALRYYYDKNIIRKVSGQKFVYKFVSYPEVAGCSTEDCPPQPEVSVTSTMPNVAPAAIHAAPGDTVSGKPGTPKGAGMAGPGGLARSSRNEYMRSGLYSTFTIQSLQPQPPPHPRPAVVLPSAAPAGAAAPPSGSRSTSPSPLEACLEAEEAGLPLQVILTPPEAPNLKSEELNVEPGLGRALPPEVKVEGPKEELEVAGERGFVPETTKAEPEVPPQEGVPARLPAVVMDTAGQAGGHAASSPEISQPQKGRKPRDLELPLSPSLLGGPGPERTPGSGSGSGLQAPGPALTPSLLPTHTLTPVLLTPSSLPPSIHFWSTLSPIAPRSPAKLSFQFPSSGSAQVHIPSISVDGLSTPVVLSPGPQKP
How it was run: as §1

EHF = target: T8, EHF (Homo sapiens, UniProt Q9NZC4 1-300)
T8 sequence: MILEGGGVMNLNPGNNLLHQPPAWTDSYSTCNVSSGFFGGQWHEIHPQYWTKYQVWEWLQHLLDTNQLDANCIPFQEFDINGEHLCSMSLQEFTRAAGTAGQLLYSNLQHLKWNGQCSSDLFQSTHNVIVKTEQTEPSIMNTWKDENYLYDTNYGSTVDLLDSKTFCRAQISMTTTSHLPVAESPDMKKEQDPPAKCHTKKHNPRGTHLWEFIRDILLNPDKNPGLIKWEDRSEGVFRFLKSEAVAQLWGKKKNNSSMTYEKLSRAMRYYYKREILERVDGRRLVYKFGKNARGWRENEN
How it was run: as §1

ELK4 = target: T9, ELK4 (Homo sapiens, UniProt P28324-2 1-405)
T9 sequence: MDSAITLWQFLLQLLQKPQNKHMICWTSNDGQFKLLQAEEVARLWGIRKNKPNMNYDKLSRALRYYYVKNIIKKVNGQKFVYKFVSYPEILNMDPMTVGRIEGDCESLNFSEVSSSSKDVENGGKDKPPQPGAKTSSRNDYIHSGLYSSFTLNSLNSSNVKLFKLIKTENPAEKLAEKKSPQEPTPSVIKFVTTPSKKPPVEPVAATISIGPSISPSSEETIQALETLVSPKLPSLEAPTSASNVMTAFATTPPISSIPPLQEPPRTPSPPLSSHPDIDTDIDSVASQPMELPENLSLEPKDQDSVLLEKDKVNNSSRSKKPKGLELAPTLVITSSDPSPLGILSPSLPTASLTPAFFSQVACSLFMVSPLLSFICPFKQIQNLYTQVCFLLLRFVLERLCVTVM
How it was run: as §1

ERF = target: T10, ERF (Homo sapiens, UniProt P50548 1-548)
T10 sequence: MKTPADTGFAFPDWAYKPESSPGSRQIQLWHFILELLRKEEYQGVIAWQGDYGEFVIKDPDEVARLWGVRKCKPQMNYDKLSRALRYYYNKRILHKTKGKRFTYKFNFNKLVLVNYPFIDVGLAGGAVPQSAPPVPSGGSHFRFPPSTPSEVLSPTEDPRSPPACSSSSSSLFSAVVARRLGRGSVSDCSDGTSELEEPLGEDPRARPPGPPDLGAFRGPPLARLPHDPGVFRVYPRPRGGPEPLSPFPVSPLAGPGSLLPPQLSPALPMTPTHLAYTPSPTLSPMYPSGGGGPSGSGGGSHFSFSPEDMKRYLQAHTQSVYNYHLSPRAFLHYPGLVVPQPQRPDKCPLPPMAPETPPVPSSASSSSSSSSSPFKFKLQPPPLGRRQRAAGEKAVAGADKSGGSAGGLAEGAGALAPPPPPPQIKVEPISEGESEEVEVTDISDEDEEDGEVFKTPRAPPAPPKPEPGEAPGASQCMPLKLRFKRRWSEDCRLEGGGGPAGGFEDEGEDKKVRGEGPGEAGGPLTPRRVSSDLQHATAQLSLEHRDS
How it was run: as §1

ETV6 = ETV6 (Homo sapiens, UniProt P41212 1-452)
How it was run: as §1

ERG = target: T11, ERG (Homo sapiens, UniProt P11308 1-479)
T11 sequence: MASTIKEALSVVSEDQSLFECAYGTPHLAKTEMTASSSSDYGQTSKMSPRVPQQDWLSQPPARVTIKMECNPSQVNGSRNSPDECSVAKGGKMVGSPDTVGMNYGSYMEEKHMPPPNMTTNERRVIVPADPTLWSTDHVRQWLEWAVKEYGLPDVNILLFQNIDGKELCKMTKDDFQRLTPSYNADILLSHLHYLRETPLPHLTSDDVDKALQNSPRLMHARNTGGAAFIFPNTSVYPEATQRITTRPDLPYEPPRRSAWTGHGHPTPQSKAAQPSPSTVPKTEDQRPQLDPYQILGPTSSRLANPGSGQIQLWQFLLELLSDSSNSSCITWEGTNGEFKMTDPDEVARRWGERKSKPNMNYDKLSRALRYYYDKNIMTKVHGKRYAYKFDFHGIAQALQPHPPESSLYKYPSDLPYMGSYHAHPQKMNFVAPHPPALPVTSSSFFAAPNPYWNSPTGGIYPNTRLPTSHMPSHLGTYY
How it was run: as §1

ELF3 = target: T12, ELF3 (Homo sapiens, UniProt P78545 1-371)
T12 sequence: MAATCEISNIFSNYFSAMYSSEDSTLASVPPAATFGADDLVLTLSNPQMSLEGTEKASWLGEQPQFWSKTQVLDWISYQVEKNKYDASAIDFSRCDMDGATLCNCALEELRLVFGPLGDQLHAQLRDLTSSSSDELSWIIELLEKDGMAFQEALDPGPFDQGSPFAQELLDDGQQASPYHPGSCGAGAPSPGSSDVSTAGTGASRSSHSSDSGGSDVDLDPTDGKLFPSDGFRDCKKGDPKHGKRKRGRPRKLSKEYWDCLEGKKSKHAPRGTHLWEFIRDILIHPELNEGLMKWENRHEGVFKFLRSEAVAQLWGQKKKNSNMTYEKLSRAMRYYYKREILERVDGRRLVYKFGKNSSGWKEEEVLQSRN
How it was run: as §1

ETV1 = ETV1 (Homo sapiens, UniProt P50549 1-477)
How it was run: as §1

SPIB, sequence (Q01892 whole entry): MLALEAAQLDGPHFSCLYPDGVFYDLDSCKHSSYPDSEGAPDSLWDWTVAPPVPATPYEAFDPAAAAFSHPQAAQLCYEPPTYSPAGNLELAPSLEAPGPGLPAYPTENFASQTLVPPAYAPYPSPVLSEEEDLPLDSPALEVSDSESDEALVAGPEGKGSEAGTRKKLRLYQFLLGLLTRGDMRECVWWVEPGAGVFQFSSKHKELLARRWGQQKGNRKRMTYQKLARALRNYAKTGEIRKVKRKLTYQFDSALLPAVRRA
ETV6, sequence (P41212 whole entry): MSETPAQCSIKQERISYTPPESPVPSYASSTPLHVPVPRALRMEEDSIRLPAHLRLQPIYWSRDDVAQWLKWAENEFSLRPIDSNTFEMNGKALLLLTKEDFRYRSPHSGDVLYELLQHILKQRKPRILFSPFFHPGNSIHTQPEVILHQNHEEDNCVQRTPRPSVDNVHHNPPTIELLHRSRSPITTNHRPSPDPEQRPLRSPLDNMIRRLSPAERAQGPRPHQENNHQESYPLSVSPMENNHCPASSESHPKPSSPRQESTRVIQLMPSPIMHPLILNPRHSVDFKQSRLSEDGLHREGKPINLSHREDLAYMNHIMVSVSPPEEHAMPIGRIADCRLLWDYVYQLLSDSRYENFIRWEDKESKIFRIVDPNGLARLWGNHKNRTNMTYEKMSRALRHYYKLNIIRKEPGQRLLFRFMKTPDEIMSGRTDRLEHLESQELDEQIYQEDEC
ETV1, sequence (P50549 whole entry): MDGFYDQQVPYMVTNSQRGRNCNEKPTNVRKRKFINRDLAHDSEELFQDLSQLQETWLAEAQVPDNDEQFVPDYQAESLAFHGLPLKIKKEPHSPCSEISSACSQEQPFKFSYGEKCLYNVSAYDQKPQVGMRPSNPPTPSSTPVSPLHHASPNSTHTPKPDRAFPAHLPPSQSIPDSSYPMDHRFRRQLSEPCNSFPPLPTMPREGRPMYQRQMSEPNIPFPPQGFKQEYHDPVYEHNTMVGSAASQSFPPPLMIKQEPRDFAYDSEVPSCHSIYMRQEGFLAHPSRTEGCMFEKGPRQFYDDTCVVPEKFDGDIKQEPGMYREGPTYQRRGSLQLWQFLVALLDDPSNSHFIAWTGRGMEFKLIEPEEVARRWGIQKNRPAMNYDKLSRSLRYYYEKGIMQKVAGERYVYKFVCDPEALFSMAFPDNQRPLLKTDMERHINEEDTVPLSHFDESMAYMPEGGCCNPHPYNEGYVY
ELF1, sequence (P32519 whole entry): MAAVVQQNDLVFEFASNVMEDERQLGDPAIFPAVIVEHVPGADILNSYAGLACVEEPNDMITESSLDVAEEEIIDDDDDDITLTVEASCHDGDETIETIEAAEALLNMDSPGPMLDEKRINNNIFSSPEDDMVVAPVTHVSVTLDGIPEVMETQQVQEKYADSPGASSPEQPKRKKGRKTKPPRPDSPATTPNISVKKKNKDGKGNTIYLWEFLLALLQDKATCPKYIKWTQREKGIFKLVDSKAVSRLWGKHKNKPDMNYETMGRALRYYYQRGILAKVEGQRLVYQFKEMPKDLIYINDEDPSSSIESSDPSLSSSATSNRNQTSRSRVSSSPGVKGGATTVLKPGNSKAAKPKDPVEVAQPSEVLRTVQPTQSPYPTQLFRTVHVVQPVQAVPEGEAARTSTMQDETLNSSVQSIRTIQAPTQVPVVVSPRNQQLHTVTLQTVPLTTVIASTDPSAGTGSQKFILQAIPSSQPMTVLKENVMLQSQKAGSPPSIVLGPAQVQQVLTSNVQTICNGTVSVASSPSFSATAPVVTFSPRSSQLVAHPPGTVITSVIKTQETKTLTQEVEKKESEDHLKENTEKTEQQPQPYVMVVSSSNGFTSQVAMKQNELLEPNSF

## TGGTCG
GABPA
  binding signal: 1.08 fold enrichment (6-mer frequency, TF over GST control)
ELF1
  binding signal: 1.02 fold enrichment (6-mer frequency, TF over GST control)
SPIB
  binding signal: 1 fold enrichment (6-mer frequency, TF over GST control)
ELK3
  binding signal: 1.11 fold enrichment (6-mer frequency, TF over GST control)
SPIC
  binding signal: 1.13 fold enrichment (6-mer frequency, TF over GST control)
ETV2
  binding signal: 1.08 fold enrichment (6-mer frequency, TF over GST control)
ETV3L
  binding signal: 1 fold enrichment (6-mer frequency, TF over GST control)
ETV3
  binding signal: 1 fold enrichment (6-mer frequency, TF over GST control)

## TGAAGC
ELK1
  binding signal: 1.05 fold enrichment (6-mer frequency, TF over GST control)
EHF
  binding signal: 1.04 fold enrichment (6-mer frequency, TF over GST control)
ELK4
  binding signal: 1.04 fold enrichment (6-mer frequency, TF over GST control)
ERF
  binding signal: 1.07 fold enrichment (6-mer frequency, TF over GST control)
ETV3
  binding signal: 1 fold enrichment (6-mer frequency, TF over GST control)
ETV6
  binding signal: 1.01 fold enrichment (6-mer frequency, TF over GST control)

## GCGTAT
ELK1
  binding signal: 1.04 fold enrichment (6-mer frequency, TF over GST control)
GABPA
  binding signal: 1 fold enrichment (6-mer frequency, TF over GST control)
ERG
  binding signal: 1.03 fold enrichment (6-mer frequency, TF over GST control)
SPIB
  binding signal: 1.11 fold enrichment (6-mer frequency, TF over GST control)
SPIC
  binding signal: 1.07 fold enrichment (6-mer frequency, TF over GST control)
ELF3
  binding signal: 1.03 fold enrichment (6-mer frequency, TF over GST control)
ETV1
  binding signal: 1.05 fold enrichment (6-mer frequency, TF over GST control)
ETV3L
  binding signal: 1.02 fold enrichment (6-mer frequency, TF over GST control)
